Source: PubChem BioAssay
A selection: hits, their analogues and other compounds. The true share with any hit is near 19%.
TDP1 cell noCPT: qHTS for Inhibitors of human tyrosyl-DNA phosphodiesterase 1 (TDP1): qHTS in cells in absence of CPT; DT40 Tdp1-/- hTDP1 cells, no CPT, ATP luminescence, 48 h; Potency, µM (doses to about 46.2 µM), for the others: top-dose activity change, negative = growth inhibition, usual class: inhibitors; 420,000 compounds, 15% hits; AID 686978, 2013; further: potency means the concentration at half of the fitted maximal effect; nearly all actives have a fitted effect of over 55% in size
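No-CPT arm: Tdp1-/-;hTDP1 DT40 cells (400/well) plus compounds, incubated ≥48 hr at 37 °C. Readout CellTiter-Glo luminescence.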
HT1080-NT tox: kills 2HG-producing HT-1080-NT fibrosarcoma cells; HT-1080-NT fibrosarcoma viability, CellTiter-Glo ATP luminescence, 48 h; Potency, µM (highest dose often 46.1 µM), for inactives: at the top dose activity, negative = less viability, hits mostly cytotoxic; 360,000 compounds, 1.6% hits;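 further: NT is the 2HG producing partner of a matched IDH1 knockdown line; potency means the concentration at half of the fitted maximal effect; 0% = DMSO-treated cells and -100% = media-only wells without cells; nearly all actives have a fitted effect of over 55% in size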
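Viability by CellTiter-Glo luminescence after 48 h compound exposure at 37C of HT-1080-NT cells (750/well, RPMI, 5% FBS). % activity scaled between DMSO wells and medium-only wells, then curve-fitted and categorized by curve class.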
IL1B secr inh: inhibitors of inflammasome signaling (IL-1 beta secretion); 360,000 compounds, 4.7% hits; THP-1 LPS/ATP IL-1B secretion, AlphaLISA, 16 h; stronger effect = lower value; activity change, % at 57.5 µM; in the data active means activity change below about -50%; inconclusive means mostly about -30% to -49%
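Secreted IL-1B measured by AlphaLISA bead assay after 16 h compound exposure of THP-1 cells; compounds (final up to 57.5 uM) added 1 h before LPS (250 ng/mL) and ATP (1.25 mM) stimulation; lower signal means less secretion.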
TDP1 cell CPT: growth inhibition of DT40 Tdp1-/-;hTDP1 cells with camptothecin (screen for TDP1 inhibitors); chicken DT40 Tdp1-/-;hTDP1 cells + 20 nM CPT, ATP luminescence, 48 h; 420,000 compounds, 12% hits; Potency, µM (titrated, usually from 46.2 µM), for inactives: at the top dose activity change, negative = growth inhibition, actives largely listed as inhibitors; further: potency means the concentration at half of the fitted maximal effect; nearly all actives have a fitted effect of over 55% in size
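Chicken DT40 Tdp1-/- cells complemented with human TDP1, 400 cells/well, exposed to compounds plus 20 nM camptothecin for at least 48 h at 37 C; viability read as ATP content by CellTiter-Glo luminescence.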
HT1080 IDH1KD tx: HT-1080 IDH1 knockdown cell toxicity (counter line). 360,000 compounds, 2% hits. HT-1080 IDH1 knockdown viability, ATP luminescence, 48 h. Potency, µM (doses to about 46.1 µM), for inactives: top-dose activity, negative = toxicity, actives largely listed as cytotoxic;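 further: potency means the concentration at half of the fitted maximal effect; 0% = DMSO wells and -100% = cell-free medium wells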
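HT-1080-IDH1KD cells (IDH1 knocked down), 750/well in RPMI with 5% FBS, treated with compound 48 h at 37 degrees C. Viability by CellTiter-Glo luminescence, normalised to DMSO and no-cell wells; concentration-response curves classed.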
An asterisk follows results filed as active; ? = inconclusive; / = not tested or not shown. Unless noted, the call rests on the fitted dose curve; in most records, active means well fitted curve in the direction sought with a large enough effect; inconclusive means small, poorly fitted or top-dose-only effect, or another doubt; inactive means no such curve, though single readings can be large; an effect the other way counts as inactive or inconclusive. Unless noted, on the % scale 0 is the no-effect control and ±100 the full control effect.

SMILES	TDP1 cell noCPT	HT1080-NT tox	IL1B secr inh	TDP1 cell CPT	HT1080 IDH1KD tx
CCOc1cc(/C=N/O)ccc1OCc1ccc(C)cc1	23.1µM*	?	-2.6	?	?
CC(/C=C/c1ccc(N(C)C)cc1)=N/N=C1/NC(=O)CC(C(=O)Nc2ccc(Cl)cc2)S1 (stereo not given)	-22.7%	?	-5.9	-28.1%	16.4µM*
COc1cc(NC(=O)Cc2c(C(=O)O)n(C)c3ccccc23)cc(OC)c1OC	-13.4%	5.1%	15.8	10.3%	1.2%
CNC(=O)c1c(NC(=O)c2cccc(C)c2)sc2c1CCC2	?	-15.6%	/	?	-11.2%
CC(C)(C)OC(=O)NCCCCCNC(=O)c1[nH]cnc1C(=O)Nc1ccccc1	14.6µM*	-11.3%	-14.0	?	-10.6%
Cn1ccnc1SCC(=O)c1ccc(F)cc1	-7.3%	3.6%	-13.2	1.5%	10.5%
COc1ccc(NC(=O)c2cc3c(CO)cnc(C)c3oc2=Nc2cccc(C)c2)c(OC)c1	4.11µM*	-5.5%	150.3	?	23.2%
CC(C)CN(C(=O)COC(=O)c1ccc2c(c1)OCCO2)c1c(N)n(Cc2ccccc2)c(=O)[nH]c1=O	-17.6%	1.5%	-8.1	7.9%	1.6%
Cc1ccc(-n2ncc3c(NCCc4ccc(S(N)(=O)=O)cc4)ncnc32)cc1	-7.1%	/	/	-6.8%	/
COc1cc(-c2coc3c(C(=O)NCc4ccc(C(F)(F)F)cc4)cccc23)ccc1O	20.6µM*	?	?	14.6µM*	25.9µM*
COc1cnn(Cc2ccccc2)c(=O)c1SCc1ccccc1	?	2.5%	?	?	1.6%
O=C(NC1CCC(O)CC1)c1cc(-c2ccc(Cl)cc2)nc2ccccc12 (stereo not given)	?	-2.1%	-55.1*	?	19.8%
NS(=O)(=O)c1ccc(NC(=O)COC(=O)CNC(=O)C23CC4CC(CC(C4)C2)C3)cc1	35.5%	-8.4%	20.7	?	-1.0%
O=C(NCCc1cccc(Cl)c1)c1ccc(OC2CCN(Cc3ccccn3)CC2)cc1	16.4µM*	?	?	29.1µM*	?
Cc1ccc(CNC(=O)C2CC(c3cccc([N+](=O)[O-])c3)=NO2)o1 (stereo not given)	?	-8.7%	24.5	?	-3.8%
CCc1ccccc1NC(=O)c1ccc(=O)n(Cc2ccc(F)cc2)c1	-12.1%	/	/	-12.9%	/
Cn1nc(C(F)(F)F)c2cc(C(=O)Nc3ccc(Cl)cc3)sc21	?	-15.7%	?	?	-19.7%
CCOC(=O)c1cccc(NC(=O)C2CCCN(S(=O)(=O)c3c(C)nn(C)c3C)C2)c1 (stereo not given)	?	-5.6%	-7.6	20.6µM*	-4.8%
CC(C)Cc1nnc(NC(=O)CCC(=O)N2CCN(c3ccc([N+](=O)[O-])cc3)CC2)s1	18.4µM*	?	-11.2	14.6µM*	-3.3%
CCCCCCCn1c2c(c(=N)c3ccccc31)CCC2	0.581µM*	?	?	0.517µM*	11.6µM*
O=C(/C=C/c1ccc2c(c1)OCO2)c1cccs1	5.96µM*	/	/	3.35µM*	/
C=CCNC1=C(Cl)C(=O)c2ccccc2C1=O	16.4µM*	-15.0%	-3.7	14.6µM*	-25.6%
CC(=O)c1cccc(NC(=O)C2(C)Cc3c(-c4cccc(C(F)(F)F)c4)ccnc3O2)c1 (stereo not given)	23.1µM*	?	-10.2	16.4µM*	?
Cc1ccc(CSCc2ccc(C(=O)NCCCN3CCOCC3)o2)cc1	6.51µM*	-3.5%	11.5	?	-3.0%
CC(C)(C)n1nnnc1C(c1ccncc1)N(Cc1ccccc1)Cc1ccco1 (stereo not given)	23.1µM*	-2.6%	?	?	-0.2%
Cc1ccccc1-c1nnn(CC(=O)NC(=O)NC2CCCC2)n1	-9.9%	0.0%	-54.0*	-4.6%	0.6%
